Source: PubChem
Sampled rows, rich in hits. Any-hit rate of the full collection: about 3.5%.
TEAD-YAP inh = TEAD-YAP interaction inhibition | HEK-TIYL cells, TEAD-Gal4/YAP UAS-luciferase luminescence | inhibition, % at 9.12 µM | 1.4% of 640,000 active; in the data active = inhibition above about 32%;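 note: 0% = median of test compound wells and 100% = reference inhibitor wells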
MITF primary = blocks human microphthalmia-associated transcription factor. O75030. AlphaScreen MITF homodimerization, bead proximity signal. inhibition, % at 2.6 µM. 0.91% of 650,000 active. AID 1259374; in the data active = inhibition above about 50%;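 note: 0% = vehicle wells with protein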
Target sequence (O75030 whole entry, looked up): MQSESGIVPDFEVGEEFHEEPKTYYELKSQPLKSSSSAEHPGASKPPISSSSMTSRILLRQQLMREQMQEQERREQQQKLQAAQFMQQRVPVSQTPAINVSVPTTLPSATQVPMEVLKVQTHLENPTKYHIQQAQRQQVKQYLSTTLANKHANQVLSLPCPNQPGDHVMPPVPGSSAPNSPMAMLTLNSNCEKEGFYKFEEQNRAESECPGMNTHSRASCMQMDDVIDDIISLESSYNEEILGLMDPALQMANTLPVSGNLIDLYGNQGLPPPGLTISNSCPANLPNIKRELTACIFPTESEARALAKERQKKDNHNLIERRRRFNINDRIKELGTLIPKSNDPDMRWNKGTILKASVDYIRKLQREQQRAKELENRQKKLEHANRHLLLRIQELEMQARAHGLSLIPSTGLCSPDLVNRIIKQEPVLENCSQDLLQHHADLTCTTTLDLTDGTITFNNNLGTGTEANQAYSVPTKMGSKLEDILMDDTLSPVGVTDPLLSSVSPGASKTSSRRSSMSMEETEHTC
FBW7 activator = activators of human E3 ligase FBW7; Q969H0; AlphaScreen FBW7–phospho-cyclin E peptide binding, activator screen; normalized activity (activation), % at 26.1 µM; 0.13% of 650,000 active; AID 1259310; in the data active = normalized activity above about 1.9%;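 note: purified mutant Fbw7 with reduced substrate affinity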
GPR151 activ = activators of human GPR151. activation, % at 11.2 µM. Q8TDV0. 1% of 650,000 active. PathHunter beta-arrestin GPR151 cells, luminescence; in the data active = activation above about 4.9%;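 note: 0% = median of compound wells and 100% = cells with positive control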
An asterisk follows results filed as active.

SMILES	TEAD-YAP inh	MITF primary	FBW7 activator	GPR151 activ
O=C(Cc1c(F)c(F)c(F)c(F)c1F)NCCCN1CCOCC1	2.2	1.2	0.1	-0.7
CCOC(=O)c1c(C)nc(Nc2nc3ccccc3o2)nc1-c1ccccc1	-5.4	-6.1	-0.1	2.1
COc1ccc(C(C[N+](=O)[O-])Sc2cccc3cccnc23)cc1 (stereo not given)	57.4*	16.2	-1.2	-1.4
O=C(Nc1ccc2nn(-c3ccccc3)nc2c1)C(Cl)(Cl)Cl	-11.2	-0.6	0.1	-2.1
CCOc1ccc(S(=O)(=O)N(CC)CC)cc1NS(=O)(=O)c1ccccc1C#N	3.3	-2.5	0.1	-0.2
O=C(CSc1nnc(C2CCCCC2)o1)NCc1ccccc1	5.4	-0.6	0.1	0.1
COc1ccc(CCNc2cc(-c3csc4ccccc34)nc(N)n2)cc1	56.7*	7.5	0.6	1.9
CCNC(=O)CC1SC(=Nc2ccc(OC)cc2)N(C)C1=O (stereo not given)	-9.9	-7.8	0.2	-1.5
COc1ccc(CCNc2ncnc3sccc23)cc1	48.8*	-11.0	-0.1	1.9
Cc1cc(C(=O)CCl)c(C)n1CC1CCCO1 (stereo not given)	-7.2	8.7	-0.3	-0.9
COc1ccc(-c2cc3nc(C)c(C)c(Cl)n3n2)cc1	3.5	-2.9	0.4	2.9
COc1ccc(C2CC(c3cccs3)=NN2C(=O)CSc2nnc(CNC(=O)c3ccccc3OC)n2CCc2ccccc2)cc1 (stereo not given)	2.6	0.6	0.2	1.8
Cc1ccc(C2c3c(-c4ccc(F)cc4)n[nH]c3C(=O)N2c2ccccc2)cc1 (stereo not given)	0.5	-28.2	-0.1	0.3
CC(C)(C)NC(=O)Cn1nc2c3ccccc3nc(C3CC3)n2c1=O	43.8*	-1.4	0.0	-0.8
COc1ccc(OC)c(S(=O)(=O)Nc2ccc(C(=O)O)cc2)c1	1.7	-0.5	-0.2	-0.1
Cc1ccc(NC(=S)N(Cc2ccccc2)Cc2cccs2)cc1C	57.0*	-7.1	0.3	0.9
O=C(Nc1ccc2ncsc2c1)c1ccc2c(c1)OCCO2	85.6*	3.4	0.1	-8.2
CNc1cc(F)cc(-c2ccnc(Nc3ccc(-n4nc(C)nc4C)cc3)n2)c1	58.7*	31.2	0.3	-2.2
COc1ccccc1NC(=O)C1CC12CCN(Cc1ccnc3ccccc13)CC2 (stereo not given)	0.6	12.1	-0.1	1.0
OCCNc1nc(Nc2ccc(-n3ccnc3)cc2)nc2c1ncn2-c1ccccc1	42.5*	7.7	0.4	0.3
Cc1ccc(C(=O)NCC(=O)OCC(=O)c2c[nH]c3ccccc23)s1	-0.8	3.8	-0.2	1.3
CN1CCN(c2nc3c(c(=O)n(C)c(=O)n3C)n2CC(O)COc2ccc(Cl)cc2)CC1 (stereo not given)	6.4	-16.1	0.2	-0.3
CCOC(=O)c1ccc(NC(=O)/C(=C/c2cccc(Br)c2)NC(=O)c2ccco2)cc1	13.2	-4.6	0.1	-1.2
Cc1ccc(C)c(Cc2c(C)nc3nc(SCc4c(F)cccc4Cl)nn3c2C)c1	3.0	0.6	0.2	1.1
COc1cc(OC)cc(C(=O)Nn2c(-c3cccc(C)c3)nc3ccccc3c2=O)c1	5.8	18.9	1.9*	-0.1
SMILES	TEAD-YAP inh	MITF primary	FBW7 activator	GPR151 activ
CN(CCO)C1=CC(=[N+]2CCOCC2)CC(C)(C)C1	4.7	-5.5	-0.1	1.0
CC(C)=C1C2C=CC1C(C(=O)Nc1ccc(F)cc1)C2C(=O)O (stereo not given)	-6.4	-8.2	-0.1	-0.6
COc1cc(Nc2nc(Nc3ccc(-n4ccnc4)cc3)nc3c2ncn3C(C)C)cc(OC)c1OC	40.1*	-1.1	0.2	-2.2
Fc1ccc(-c2cnc3ccc(NCc4ccccn4)nn23)cc1	51.5*	-6.2	-0.7	-0.4
Cc1cc(NC(=O)Cn2c3c(c4ccccc42)CCC3)no1	57.4*	11.3	0.3	1.7
O=C(NC1CCCCC1)NC1CCN(Cc2nnnn2Cc2ccco2)CC1	0.0	-13.0	-0.2	-1.4
CC(C)n1cnc2c(NCCc3ccc(O)cc3)nc(Nc3ccc4ncccc4c3)nc21	38.9*	4.0	0.1	2.0
OCCN1CCN(C2CCN(Cc3cc(Br)ccc3O)CC2)CC1	-11.0	53.2*	0.0	0.0
Cc1cc(C2C(=O)c3ccccc3C2=O)nc2ccccc12	48.6*	-9.4	-0.2	0.0
COc1ccc2c(c1)C1C=CCC1C(c1ccc(C(=O)O)cc1)N2 (stereo not given)	-14.2	52.0*	-1.4	-2.1
O=C(Nc1ccc(Oc2ccccc2)cc1)c1ccc(F)c(S(=O)(=O)NC2CCCCC2)c1	57.8*	11.4	0.5	-1.5
